# Jurkat NFkB inh: inhibitors of the PMA/ionomycin-induced NF-kB reporter in Jurkat cells; PMA/ionomycin-induced NF-kB luciferase reporter, luminescence; inhibition, % at 4 µM; actives 0.53% (n = 330,000); in the data active means inhibition above about 50%
# Mdm2 MdmX PPI: inhibitors of human Mdm2/MdmX interaction | O15151+Q00987 | SaOS-2 split-luciferase Mdm2/MdmX complementation, luminescence | inhibition, % at 8 µM | actives 3% (n = 330,000) | AID 485346;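 active means inhibition of at least 50% at 8 µM in the primary screen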
# Target sequence (O15151 whole entry, looked up): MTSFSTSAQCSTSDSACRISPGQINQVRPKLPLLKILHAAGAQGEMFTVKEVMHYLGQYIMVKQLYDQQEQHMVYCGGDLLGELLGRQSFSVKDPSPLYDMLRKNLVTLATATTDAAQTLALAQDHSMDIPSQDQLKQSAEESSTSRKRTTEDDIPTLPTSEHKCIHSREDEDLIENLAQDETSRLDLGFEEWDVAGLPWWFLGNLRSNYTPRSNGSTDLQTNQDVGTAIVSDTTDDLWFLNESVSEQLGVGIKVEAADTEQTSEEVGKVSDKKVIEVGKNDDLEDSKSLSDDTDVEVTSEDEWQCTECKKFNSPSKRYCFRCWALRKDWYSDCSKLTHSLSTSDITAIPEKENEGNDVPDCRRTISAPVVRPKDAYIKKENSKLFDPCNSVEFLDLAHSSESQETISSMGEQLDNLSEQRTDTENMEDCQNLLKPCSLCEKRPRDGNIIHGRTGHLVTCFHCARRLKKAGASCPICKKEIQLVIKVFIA
# Target sequence (Q00987 whole entry, looked up): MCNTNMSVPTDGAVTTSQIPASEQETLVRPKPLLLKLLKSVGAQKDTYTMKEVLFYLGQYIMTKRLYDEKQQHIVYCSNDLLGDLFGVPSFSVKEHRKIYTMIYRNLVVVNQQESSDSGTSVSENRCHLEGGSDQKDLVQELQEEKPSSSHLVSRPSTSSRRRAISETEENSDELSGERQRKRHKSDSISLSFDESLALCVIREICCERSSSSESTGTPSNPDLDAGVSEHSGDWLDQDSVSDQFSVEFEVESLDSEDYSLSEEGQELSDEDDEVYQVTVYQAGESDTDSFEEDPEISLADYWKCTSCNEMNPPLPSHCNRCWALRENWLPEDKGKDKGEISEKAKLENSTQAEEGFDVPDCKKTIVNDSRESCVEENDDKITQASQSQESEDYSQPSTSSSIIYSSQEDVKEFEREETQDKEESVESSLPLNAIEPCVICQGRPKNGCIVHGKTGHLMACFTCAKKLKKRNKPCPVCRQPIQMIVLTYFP
# 697 NFkB inh: inhibitors of the PMA/ionomycin-induced NF-kB reporter in 697 B cells | 697 B-cell NF-kB luciferase reporter, 16 h | inhibition, % at 4 µM | actives 0.33% (n = 330,000) | AID 435022; in the data active means inhibition above about 35%
# Gli-Sufu block: antagonists of Gli-Sufu signaling | Sufu-KO-LIGHT fibroblasts, Gli luciferase reporter luminescence | inhibition, % at 5 µM | actives 0.74% (n = 340,000);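 active means inhibition above about 55%, limit read from the data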;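 further: 0% = DMSO-treated cells and 100% = wells with medium but no cells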
# Beta apoptosis: beta cell apoptosis inhibition; protection from apoptosis, % (test concentration not listed); actives 0.8% (n = 300,000); INS-1E cytokine-induced death, ATP luminescence, 48 h; percent of positive-control rescue, neutral wells zero; AID 435005;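 active means Every replicate reaches about 75%, or at least half do and their mean reaches it too, limit read from the data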;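 further: 0% = cytokine-treated negative control wells and 100% = positive control rescue; higher means more ATP so stronger rescue from cytokine killing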
# Mdm2 MdmX conf: human Mdm2/MdmX binding inhibition, confirmed; shares compounds with Mdm2 MdmX PPI; luminescent assay; inhibition, % at 8 µM; actives 55% (n = 10,000); in the data active means inhibition above about 40%
# Full FLuc ctr: inhibits full-length luciferase, flagging false Mdm2/MdmX hits; shares compounds with Mdm2 MdmX PPI; SaOS-2 full-length luciferase counterscreen, luminescence; inhibition, % at 8 µM; actives 77% (n = 6,200); AID 504607;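 active means mean inhibition at 8 µM reaching about 37%, which flags the compound as non-specific, limit read from the data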;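 further: p53-null SaOS-2 cells with luciferase driven by a doxycycline-inducible promoter; compound on cells about two nights before reading with doxycycline added after day one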
# * hit, by the source's call; ? = inconclusive; / = no result given. A selection: hits, their analogues and other compounds. The true share with any hit is near 4%.
SMILES,Jurkat NFkB inh,Mdm2 MdmX PPI,697 NFkB inh,Gli-Sufu block,Beta apoptosis,Mdm2 MdmX conf,others
Cc1cc(C)c(NC(=O)COC(=O)C2CCCCC2)c(C)c1,-12,-10,17,25,-3,/,
O=C(CN1CCCCC1)Nc1ccc(NC(=O)c2ccc(Cl)cc2)cc1Cl,-1,57*,-17,-4,21,14,
COc1nc(N)c(C#N)c(-c2ccc(N(C)CCC#N)cc2)c1C#N,19,73*,20,-6,10,47*,Full FLuc ctr=82*
CCC(=O)Nc1nnc(SCC(=O)Nc2ccc3c(c2)OCCO3)s1,-16,11,9,-6,/,/,
Cc1cccc(CS(=O)(=O)c2ncc(Cl)c(C(=O)Nc3nnc(C(C)C)s3)n2)c1,17,96*,-62,32,-20,88*,Full FLuc ctr=50*
COc1ccccc1C(=O)NNC1=C(C(=O)C(F)(F)F)CCC1,-2,70*,-34,14,10,58*,Full FLuc ctr=72*
Cc1cccc(CNc2ncnc3ccc(-c4ccoc4)cc23)c1,0,79*,-53,-7,-16,64*,Full FLuc ctr=24
COc1ccc(/C=N/n2cnc3scc(-c4cccs4)c3c2=O)cc1OC,-3,4,2,26,1,/,
O=C(c1cc(-c2cccc(O)c2)on1)N1CCN(C(c2ccccc2)c2ccccc2)CC1,14,50,-8,15,81*,13,
O=C(Nc1cccc2[nH]ncc12)c1ccc(F)cc1,6,60*,-51,-59,-15,74*,Full FLuc ctr=25
C=C[C@@H]1c2c(F)cccc2N(S(=O)(=O)c2ccc(C)cc2)[C@H](c2ccc(OC(C)=O)cc2)C1(C#N)C#N,12,37,0,-8,-1,/,
CCc1nc(Nc2ccncc2)c2oc3ccccc3c2n1,8,63*,-36,22,6,79*,Full FLuc ctr=32
Cn1cc(C(=O)N/N=C/c2ccc(Br)c([N+](=O)[O-])c2)c2ccccc21,3,51*,1,0,2,19,
CC(Oc1ccc(F)cc1)C(=O)Nc1cc(C(F)(F)F)ccc1-n1cncn1 (configuration not stated),-17,11,13,-3,-5,/,
COc1ccc(NC(=O)c2ccccc2NC(=O)CSc2ccc(Cl)cc2)cc1,-22,84*,-50,11,4,43*,Full FLuc ctr=71*
O=C(N/N=C/c1ccc(Cl)c([N+](=O)[O-])c1)c1cc(-c2ccc3c4c(cccc24)CC3)n[nH]1,5,100*,21,-5,4,91*,Full FLuc ctr=61*
COc1ccc(-c2cc3c(=O)n(CC(=O)Nc4ccc(C(C)=O)cc4)ncn3n2)cc1,-49,58*,-44,-69,4,34,Full FLuc ctr=105*
COc1ccc(C2Oc3ccccc3C3=C2C(c2cccs2)n2ncnc2N3)cc1 (configuration not stated),41,72*,2,11,2,70*,Full FLuc ctr=30
CC(C)(C)c1ccccc1NC(=S)NC1CCCCC1,8,27,-3,5,28,/,
COCCCNC(=O)/C=C1\Sc2ccccc2N(Cc2ccccc2F)C1=O,-5,88*,-22,-5,-16,53*,Full FLuc ctr=38*
O=C1/C(=C/c2ccccc2)CCCc2ccccc21,-97,7,-88,-5,5,/,
O=C(c1cccc(Cl)c1)N1CCC(=O)N(C(COCc2ccccc2)Cc2ccccc2)CC1 (configuration not stated),6,27,1,8,1,/,
Cn1cccc1-c1cc(C(=O)N/N=C/c2ccccc2Cl)[nH]n1,-48,-10,-44,-22,3,/,
COc1ccc(OCC(=O)Nc2ccc3oc(-c4ccncc4)nc3c2)cc1,-21,-5,-8,-20,-9,/,
CN(C)c1ccc(/C=C2\SC(=O)N(CC(O)Cn3c4ccccc4c4ccccc43)C2=O)cc1 (configuration not stated),31,28,11,4,12,/,
SMILES,Jurkat NFkB inh,Mdm2 MdmX PPI,697 NFkB inh,Gli-Sufu block,Beta apoptosis,Mdm2 MdmX conf,others
O=C(c1cc(-c2ccc(Br)cc2)nc2ccccc12)N1CCN(c2ccccc2O)CC1,5,56*,-8,-9,-2,30,
CC(C)C[C@@H](CO)N(Cc1ccccc1)S(=O)(=O)N(Cc1ccccc1)[C@@H](CO)CC(C)C,9,83*,-2,0,12,-20,
O=C(Cn1nnc(-c2ccccc2)n1)N/N=C/c1ccco1,-5,-28,4,5,-15,/,
CC(Sc1nc2ccccc2[nH]1)C(=O)NC1CCCCC1C (configuration not stated),-2,20,13,-13,0,/,
Cc1nc(N2CCN(c3ccccn3)CC2)c2c(C)c(C(=O)Nc3c(F)cc(F)cc3Br)sc2n1,6,12,-21,36,31,/,
CCCn1c(SCC(=O)c2ccc3c(c2)NC(=O)CO3)nc2ccccc21,-22,39,-21,5,5,/,
Cc1ccccc1NC(=O)c1ccc(CN2CCC(Cc3ccccc3)CC2)cc1,43,58*,-21,-4,4,35,Full FLuc ctr=82*
COc1ccc(NC(=O)Cn2c(=O)n(CC3CCCO3)c(=O)c3cc(OC)c(OC)cc32)cc1OC (configuration not stated),1,-3,19,30,-1,/,
O=C(N/N=C/c1ccc(O)cc1O)c1ccc(NC(=O)C2CCCCC2)cc1,31,68*,-37,6,?,54*,Full FLuc ctr=38*
CCCn1c(SCC(=O)NCCCN2CCCC2=O)nc2ccccc2c1=O,1,28,9,0,3,/,
Cc1oc2c(Cl)c(Cl)c(O)c(CN(C)C)c2c1C(=O)c1ccc(Cl)cc1,13,59*,-20,-1,-7,66*,Full FLuc ctr=27
COC(=O)c1ccc(C)c(NC(=O)c2c(-c3ccccc3)noc2C)c1,5,-2,-3,7,6,/,
O=C(Nc1ccc(C(F)(F)F)cc1)c1cc(-c2cccnc2)nc2ccc(Br)cc12,-14,57*,2,0,24,1,
O=C(NCCO)c1cc2c([nH]c3ccccc32)c(-c2ccccc2)n1,0,47,7,/,5,/,
Cc1c2ccccc2cc[n+]1CCCS(=O)(=O)[O-],-1,16,5,-5,-1,/,
CCc1cccc(C)c1NC(=S)NCCc1c(C)[nH]c2ccc(C)cc12,4,64*,10,17,3,54*,Full FLuc ctr=41*
COc1ccc(-c2ccnc(-c3ccc(O)cc3)n2)cc1,39,52*,-24,-14,0,40,Full FLuc ctr=84*
CC(=O)c1c(C)oc2ccc(N(C(C)=O)S(=O)(=O)c3ccc(Cl)c([N+](=O)[O-])c3)cc12,8,98*,-4,6,-9,95*,Full FLuc ctr=57*
O=C(Cn1c(COc2ccccc2)nc2ccccc21)Nc1cc(Cl)cc(Cl)c1,11,44,-3,1,/,/,
COc1ccc2c(c1)O[C@@H](c1cccc(C(F)(F)F)c1)[C@H](O)C2=O,11,55*,13,/,33,60*,Full FLuc ctr=36*
CC(=O)c1ccc(NC(=O)/C(=C\c2ccc(F)cc2)NC(=O)c2ccco2)cc1,16,-7,-5,-17,-2,/,
Cc1cc(C)nc(Nc2n[nH]c(-c3cccc4ccccc34)n2)n1,-24,-13,-5,-11,10,/,
